The campaign covered roughly 16,000 compounds. About 5,100 (32%) were called active. Inconclusive results (about 25%) are left out. This is one part of the list. Unmarked numbers belong to inactive results. Calls follow the shape of the dose curve; as a rule, active = well fitted curve in the direction sought with a large enough effect; inconclusive = small, poorly fitted or top-dose-only effect, or effect the other way; inactive = no such curve, though single readings can be large or run the other way.
Molecular target: Cytochrome P450 3A4 (Homo sapiens) (UniProt P08684)
Sequence (P08684 whole entry, looked up): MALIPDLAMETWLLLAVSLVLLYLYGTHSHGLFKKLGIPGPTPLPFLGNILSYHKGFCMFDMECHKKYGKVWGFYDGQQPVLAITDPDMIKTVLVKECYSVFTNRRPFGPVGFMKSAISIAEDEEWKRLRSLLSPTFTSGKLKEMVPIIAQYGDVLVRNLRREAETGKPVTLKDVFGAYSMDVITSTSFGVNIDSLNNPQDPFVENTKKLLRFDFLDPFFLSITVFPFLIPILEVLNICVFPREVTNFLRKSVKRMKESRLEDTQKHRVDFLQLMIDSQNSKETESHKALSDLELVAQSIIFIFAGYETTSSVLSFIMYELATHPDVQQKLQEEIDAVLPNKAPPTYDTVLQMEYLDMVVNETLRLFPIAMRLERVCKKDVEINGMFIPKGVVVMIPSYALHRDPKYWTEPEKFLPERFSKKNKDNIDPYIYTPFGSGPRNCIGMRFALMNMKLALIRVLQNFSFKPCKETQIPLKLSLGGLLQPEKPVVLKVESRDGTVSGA
Experiment: Cytochrome panel assay with activity outcomes
Settings: recombinant CYP, pro-luciferin dealkylation, luminescence, p450-cyp3a4; series mostly up to 57.1 µM; activity, negative = inhibition: at the top concentration
% is scaled to controls: 0 for no effect and ±100 for the full control effect.

| Compound | AC50 | activity, negative = inhibition |
| --- | --- | --- |
| COC(=O)[C@H](CCSC)NC(=O)NCc1ccccc1F | 15.8 µM (active) | – |
| Cc1cc(C(=O)CC#N)c(C)n1CC(F)(F)F | 3.16 µM (active) | – |
| CCCCNS(=O)(=O)c1ccc(OC)c(Cl)c1Cl | 11.2 µM (active) | – |
| CN1CCc2c(cc(O)c(O)c2Cl)[C@H](c2cccc(Cl)c2)C1 | – | 19.4% |
| COc1cccc(-c2nc(NCc3cnc(C)cn3)c3ccccc3n2)c1 | 2.51 µM (active) | – |
| CN(C)c1ncc2nc(-c3ccc(F)cc3)c(=O)n(C3CC3)c2n1 | – | -4.1% |
| COc1ccc2nc3cc(Cl)ccc3c(Nc3ccc(O)c(CN4CCN(C)CC4)c3)c2c1 | – | 2.77% [at 11.4 µM] |
| COc1cccc(-c2noc(-c3cccnc3)n2)c1 | 5.01 µM (active) | – |
| COC(=O)[C@@]1(Cc2ccc(F)cc2)[C@H]2c3cc(C(=O)N4CCCC4)n(CCc4ccc(O)c(O)c4)c3C[C@H]2CN1C(=O)c1ccccc1 | 2.51 µM (active) | – |
| Cc1ccccc1/C=C1\OC(=O)c2ccccc21 | – | -28.4% |
| Cc1cc(N)n(-c2ccccc2)n1 | – | -14.7% |
| CCCCCCCCCCCCCCCCCC(=O)NC[C@@H](COP(=O)([O-])OCC[N+](C)(C)C)OCC | 31.6 µM (active) | – |
| COCCn1nc2cc(C(=O)NCc3cc(C(F)(F)F)cc(C(F)(F)F)c3)ccc2c1OC | – | 10.6% [at 2.29 µM] |
| Clc1ccccc1-c1cc(NCCN2CCOCC2)ncn1 | – | 22.9% |
| CO[C@H]1COC(=O)[C@H]2CCCN2C(=O)[C@@H](C)COC(=O)C/C=C\[C@@H]1C | – | -39.8% [at 11.4 µM] |
| O=C(O)c1ccccc1/C=N\N=C1c2ccccc2-c2ccccc21 | – | -13.2% [at 11.4 µM] |
| C[C@H](CN(C)C)C(O)(c1ccccc1)c1ccccc1 | – | -14.1% [at 11.4 µM] |
| Cc1nn(-c2ccccc2)c2c1C(=O)N(Cc1ccccc1)C(=O)C(C)(C)C2 | – | 1.57% [at 2.29 µM] |
| CCCCCCCCCCCCC/C=C\[C@@H](O)[C@@H](N)CO | – | -9.6% |
| O=C(Nc1ccccc1N1CCN(C(=O)c2ccc(Cl)cc2)CC1)c1cc(Br)ccc1Cl | 3.98 µM (active) | – |
| CS(=O)(=O)Nc1cccc(-c2cncnc2-n2ccnc2)c1 | 7.94 µM (active) | – |
| O=S(Cc1ccccc1)CC(O)(c1ccccc1)c1ccccc1 (configuration not stated) | – | 19.2% |

| Compound | AC50 | activity, negative = inhibition |
| --- | --- | --- |
| CC(C)=NNc1ncnc2nc[nH]c12 | – | 4.57% [at 11.4 µM] |
| CCOc1ccc(/C=C/C2=Cc3c(sc(NC(=O)CSc4n[nH]c(N)n4)c3C#N)C(C)(C)C2)cc1 | 15.8 µM (active) | – |
| COCC(=O)N1CCC2(CC1)CN(C(=O)Nc1ccccc1)C2 | – | -5.28% |
| O=c1cnc2cnc(Oc3cccc(Cl)c3)nc2n1C[C@H]1CCCO1 | – | -20.3% |
| CCC(=O)Nc1ccc(C(=O)OCC(=O)c2ccc(C)c([N+](=O)[O-])c2)cc1 | 7.94 µM (active) | – |
| O=c1oc2c(CN3CCOCC3)c(O)ccc2c2ccccc12 | – | -4.65% [at 2.29 µM] |
| Cc1ccc(NC(=O)c2cc(N3C(=O)C4CC=CCC4C3=O)ccc2N2CCOCC2)cc1Cl (configuration not stated) | 12.6 µM (active) | – |
| C/C(CCC(=O)OC[C@@H]1O[C@H](C#Cc2ccccc2)C=C[C@@H]1Oc1ccc(C)cc1)=N/OC[C@@H](O)COCc1ccco1 | 3.16 µM (active) | – |
| CN(C)Cc1ccccc1-c1nc(N(C)C)c2ccccc2n1 | – | -28% |
| CN1CCN(c2cc(-c3ccc(N(C)C)cc3)ncn2)CC1 | – | -24.7% |
| CN(C)C(=O)CN(c1ccc2c(c1)OCO2)S(C)(=O)=O | 25.1 µM (active) | – |
| CN(C)c1oc(-c2ccccc2)nc1C#N | – | -21.4% |
| Cc1c(NCc2cc(Cl)ccc2O)c(=O)n(-c2ccccc2)n1C | 14.1 µM (active) | – |
| CCCC1(C)Nc2ccccc2-c2nc3ccccc3n21 (configuration not stated) | 12.6 µM (active) | – |
| c1cncc(CNc2ncncc2-c2ccc3c(c2)OCO3)c1 | 0.398 µM (active) | – |
| COc1ccc2nc(C)cc(SCC(=O)NNC(=O)COc3ccccc3)c2c1 | 2.82 µM (active) | – |
| C#CCOCCCC(=O)O | – | 0.116% [at 11.4 µM] |
| CCc1ccc2[nH]c(O)c(N=Nc3nc(-c4ccccc4)cs3)c2c1 | – | -16.3% [at 2.29 µM] |
| O=C(Nc1cccc2[nH]ncc12)c1ccc(F)cc1 | 15.8 µM (active) | – |
| Cc1ccc(-n2cc(C(=O)c3ccc4ccccc4c3O)cn2)cc1 | – | -15.6% |
| c1ccc2c(c1)oc1c(NCCCn3ccnc3)ncnc12 | 0.631 µM (active) | – |
| CCN[C@@H]1C[C@H](C)S(=O)(=O)c2sc(S(N)(=O)=O)cc21 | – | -31.7% [at 25.6 µM] |

| Compound | AC50 | activity, negative = inhibition |
| --- | --- | --- |
| Cn1c(CN2CCCCC2)nc2cc(NC(=O)c3ccc(Cl)cc3)ccc21 | 15.8 µM (active) | – |
| CN=C1S/C(=C\c2ccc(Sc3ccc(Cl)cc3)o2)C(=O)N1C | – | -13.3% |
| CN(C)c1cc(=O)n2c(n1)SCCC2 | – | -1.72% [at 2.29 µM] |
| CCOc1ccc2[nH]c(=O)c(CN(CCc3ccccc3)C(=O)N3CCOCC3)cc2c1 | 7.94 µM (active) | – |
| Cc1cc2c(nc1C)CCCN2C[C@@H](O)CN1CCN(C)CC1 | – | 0.272% [at 11.4 µM] |
| Cc1cc(O)c(C(C)C)cc1C1(c2cc(C(C)C)c(O)cc2C)OC(=O)c2ccccc21 | 1.58 µM (active) | – |
| CCOC(=O)CN(c1ccccn1)S(=O)(=O)c1ccccc1 | – | -29.6% |
| CC[C@@H]1OC(=O)[C@H](C)[C@H](O[C@@H]2C[C@](C)(OC)[C@H](O)[C@H](C)O2)[C@H](C)[C@H](O[C@@H]2O[C@@H](C)C[C@@H](N(C)C)[C@@H]2O)[C@](C)(O)C[C@H](C)[C@@H]2N[C@H](COCCOC)O[C@H]([C@@H]2C)[C@]1(C)O | – | 6.81% [at 25.6 µM] |
| CNC(=S)NNC(=O)COc1ccccc1C | – | -15% |
| COc1ccc(C(=O)NC2(C(F)(F)F)C(=O)Nc3c2c(=O)[nH]c(=O)n3CCc2ccc(OC)c(OC)c2)cc1 (configuration not stated) | – | -10.4% |
| CCC(=O)n1nc(-c2ccc(OC)cc2)nc1N | – | -24.7% |
| CN(C)CCn1c(C(=O)O)cc2ccccc21 | – | 6.42% |
| O=C(/C=C/c1cccc([N+](=O)[O-])c1)NCCN1CCOCC1 | inactive | – |
| C[C@@H](C(=O)Nc1ccc2ccccc2c1)[C@H]1C[C@]1(C)[C@H](NS(=O)(=O)c1ccc(-c2ccccc2)cc1)c1ccccc1 | 10 µM (active) | – |
| CC(C)=NOCc1ccc(-c2cc(-c3ccccc3)no2)cc1 | – | 5.94% [at 11.4 µM] |
| COc1ncc2nc(-c3cccc(C#N)c3)c(=O)n(CCC#N)c2n1 | 25.1 µM (active) | – |
| CCn1ccc(C(=O)NC2C(=O)N3C(C(=O)O)=C(C)CSC23)n1 (configuration not stated) | – | -0.674% |
| CC(C)Oc1ccc2c(=O)c3cc(C(=O)O)ccc3oc2c1 | inactive | – |
| Cc1cccc(CNc2ccnc(-c3cccnc3)n2)c1 | 0.501 µM (active) | – |
| CC(C)(Oc1ccc(-c2cccc3ccccc23)cc1)C(=O)O | – | -6.61% [at 11.4 µM] |
| CC(C)NC(=O)N1CC[C@@]2(CCCN(S(C)(=O)=O)C2)C1 | – | -7.99% |
| COc1cccc(-c2cncnc2NCc2ccc(OC)cc2OC)c1 | 0.501 µM (active) | – |

| Compound | AC50 | activity, negative = inhibition |
| --- | --- | --- |
| COc1ccccc1NC(=O)Cn1cncc1-c1ccc([N+](=O)[O-])cc1 | 14.1 µM (active) | – |
| COc1ccc(S(=O)(=O)N2CC3CCCN3c3ccc(C(F)(F)F)cc32)cc1 (configuration not stated) | 1 µM (active) | – |
| COc1cccc2c1[C@@H]1CN(CCCCn3c(=O)[nH]c4c(sc5ncc(-c6ccccc6)nc54)c3=O)C[C@H]1CO2 | 15.8 µM (active) | – |
| Cc1nnc(SCC(=O)Nc2nccs2)[nH]c1=O | – | -9.39% |
| CCCNC(=O)OC[C@H]1O[C@@H](CCO/N=C\[C@@H](NS(=O)(=O)c2ccc(C)cc2)[C@H](C)/C=C\CC(=O)OC)C=C[C@@H]1Oc1ccc(OC)cc1 | 3.16 µM (active) | – |
| C=CCn1c(C(C)NC(=O)c2ccccc2)n[nH]c1=S (configuration not stated) | – | -3.87% [at 11.4 µM] |
| Clc1cccc(Oc2cnc3ccccc3n2)c1 | – | 25.7% |
| O=C(O)C1CCCN1C(=O)OCc1ccccc1 (configuration not stated) | – | -15% |
| CCCc1nnc(NC(=O)C(CC)OC(=O)c2cc(C)nc3ccccc23)s1 (configuration not stated) | 12.6 µM (active) | – |
| O=C(O)CCC(=O)N1CCC[C@H]1C(=O)O | – | -4.42% |
| O=C(c1cc(C(F)(F)F)cc(C(F)(F)F)c1)N1CCC2(CC1)CCN(c1ncccn1)CC2 | – | -9.89% |
| CCOC(=O)C(C)CC(C)C(=O)N1CCOCCN(C(=O)C(C)CC(C)C(=O)OCC)CCOCC1 (configuration not stated) | 11.2 µM (active) | – |
| O=c1nc(-c2ccccc2)cc(C(F)(F)F)[nH]1 | – | 6.38% |
| NC(=O)CCCC1=NS(=O)(=O)c2ccccc2N1 | inactive | – |
| CCOC(=O)c1sc2nc3c(cc2c1N)COC(C)(CC)C3 (configuration not stated) | – | 1.93% [at 11.4 µM] |
| CCOc1ccc(/C=C/C(=O)Nc2ccc(OC)cc2[N+](=O)[O-])cc1 | – | -0.704% |
| Cn1cccc1C(=O)N1CCC2(CC1)CCN(c1cccc(-c3ccccc3)c1)CC2 | – | 32.4% |
| Cc1ccc(C(=O)Cn2nnc3c(sc4nc5c(c(-c6ccccc6)c43)CCC5)c2=O)cc1 | – | -10.2% |
| COC(=O)[C@@]1(Cc2ccc(F)cc2)[C@H]2c3cc(C(=O)N4CCCC4)n(CCc4ccc(OC)c(Br)c4)c3C[C@H]2CN1C(=O)c1ccccc1 | 2.51 µM (active) | – |
| Cc1ccc(CNC(=O)Cn2c(=O)oc3ccccc32)o1 | – | 1.22% [at 11.4 µM] |
| CCOC(=O)Cc1cc(=O)n2[nH]c(C)c(-c3ccccc3)c2n1 | – | -6.13% |
